# Assay results published in PubChem BioAssay.
# Entries with a potency or affinity are not part of this list. Calls of active or inactive are those of the source.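 How the source made its calls, unless noted: active means a fitted half-maximal concentration no higher than twice the top valid tested dose, with signal falling as cells die; inconclusive means flat curve between -70% and -30%, or poor fit; inactive means the rest, including signal rising instead of falling.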
# Assay: HepG2 cell cytotoxicity, dose response, cytotoxicity control, cherry-picks, set 2 (AID 687002;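 active means a dose-response fit showing signal loss, with half-maximal concentration no higher than twice the top tested dose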)
# Conditions: HepG2 viability, ATP luminescence (CellTiter-Glo), 48 h; series mostly up to 26 µM; activity change, negative = cytotoxicity: at the top concentration
row,SMILES,"activity change, negative = cytotoxicity"
1,C[C@@H]1CCCCO[C@H](CN(C)Cc2ccccc2)[C@H](C)CN([C@@H](C)CO)C(=O)c2cc(NS(=O)(=O)c3cccs3)ccc2O1,-0.718% (inactive)
2,CC(C)CC#Cc1cnc2c(c1)C(=O)N([C@@H](C)CO)C[C@H](C)[C@H](CN(C)C(=O)c1ccc3c(c1)OCO3)O2,2.06% (inactive)
3,COc1ccc(NC(=O)CSc2ncnc3c2cnn3Cc2ccccc2)cc1,11.1% (inactive)
4,CCC(=O)N1CCC1(C)C(=O)Nc1ccc(C)c(C)c1 (centres undefined),9.63% (inactive)
5,CCOC(=O)CNC(=O)CSc1ncnc2c1cnn2-c1ccc(Cl)cc1,11.4% (inactive)
6,Cc1cc(C(=O)Nc2cccc3c2O[C@@H](CN(C)S(=O)(=O)c2ccccc2)[C@@H](C)CN([C@@H](C)CO)C3=O)n(C)n1,-1.94% [at 23.5 µM] (inactive)
7,Cc1ccc(N2C(=O)CC(N3CCN(c4ccc(F)cc4)CC3)C2=O)c(C)c1 (centres undefined),-0.572% (inactive)
8,CCC(C)N(C(=O)CSc1ncnc2c1cnn2-c1ccccc1)C1CCS(=O)(=O)C1 (centres undefined),-2.87% (inactive)
9,CCC(=O)N1[C@H](CN(C)C(C)=O)[C@@H](c2ccc(C3=CCCCC3)cc2)[C@@H]1CO,1.61% (inactive)

# Assay: HeLa cell cytotoxicity, dose response, cytotoxicity control, ATP luminescence, cherry-pick samples (AID 687004);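 further: 0% = neutral control median and -100% = staurosporine 10 µM control median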
# Conditions: HeLa viability, ATP luminescence (CellTiter-Glo), 48 h; series mostly up to 26 µM; activity change, negative = cytotoxicity: at the top concentration
row,SMILES,"activity change, negative = cytotoxicity"
1,c1ccc(-n2ncc3c(NCc4ccc5c(c4)OCO5)ncnc32)cc1,6.49% (inactive)
2,CCC(=O)Nc1ccc2c(c1)OC[C@H](C)N(C(=O)c1ccc(F)cc1)C[C@@H](C)[C@@H](OC)CN(C)C2=O,5.63% (inactive)
3,Cc1cccc(C)c1NC(=O)C1CCCN1C(=O)OC(C)(C)C (centres undefined),-8.01% (inactive)
4,Cc1noc(C)c1NC(=O)N(C)C[C@H]1Oc2ccc(NC(=O)C3CC3)cc2CC(=O)N([C@@H](C)CO)C[C@H]1C,-2.83% (inactive)
5,CC12CC3CC(C)(C1)CC(C(=O)NC(=S)N1CCCCC1)(C3)C2,18.3% (inactive)
6,CCCN1C(=O)C(O)(C2CC(=O)CC(C)(C)O2)c2ccccc21 (centres undefined),-2.04% (inactive)
7,C[C@H](CO)N1C[C@H](C)[C@H](CN(C)Cc2ccccc2F)Oc2cc(C3=CCCC3)ccc2S1(=O)=O,18.2% [at 12 µM] (inactive)
8,CCCC(=O)Nc1ccc2c(c1)OC[C@H](C)N(Cc1ccccn1)C[C@H](C)[C@H](OC)CN(C)C2=O,8.22% (inactive)
9,Cc1noc(C)c1S(=O)(=O)Nc1ccc2c(c1)C(=O)N([C@@H](C)CO)C[C@@H](C)[C@H](CN(C)Cc1ccc3c(c1)OCO3)OCCCC[C@H](C)O2,-13.9% (inactive)
10,Cc1cc(OCC(=O)NC(C)c2ccccc2)ccc1[N+](=O)[O-] (centres undefined),13% (inactive)
11,O=C(C[C@H]1CC[C@@H]2[C@H](COC[C@H](O)CN2CC2CCOCC2)O1)NCc1ccc(Cl)cc1,9.33% (inactive)
12,CCNC(=O)CN(c1ccc(Cl)cc1)S(=O)(=O)c1ccccc1,13% (inactive)
13,Cc1cc(C)c(NC(=O)CN2CCCCCC2)c(C)c1,7.24% (inactive)
14,CNC(=O)CN(c1ccc(OC)cc1)S(=O)(=O)c1ccc(F)cc1,11.8% (inactive)
15,C[C@@H]1CN([C@H](C)CO)C(=O)c2cc(NS(=O)(=O)c3cn(C)cn3)ccc2O[C@@H](C)CCCCO[C@H]1CN(C)C,7.15% (inactive)
16,COc1ccccc1-c1ccc([C@H]2[C@H](C#N)N(C(=O)C3CC3)[C@H]2CO)cc1,2.38% [at 23.5 µM] (inactive)
17,Cc1ccc(C(=O)n2nnc3ccccc32)cc1[N+](=O)[O-],0.569% (inactive)
18,CC(=O)N1[C@H](CO)[C@H](c2ccc(-c3ccccc3)cc2)[C@@H]1CNC(=O)C1CC1,-3.41% (inactive)
19,O=C(CSc1ncnc2c1cnn2-c1ccc(F)cc1)NCC1CCCO1 (centres undefined),9.09% (inactive)
20,O=C(CCN1CCCCC1)NCC[C@@H]1CC[C@H](NC(=O)c2ccc(F)cc2)[C@@H](CO)O1,-5.24% (inactive)
21,CNC[C@@H]1OCCCC[C@@H](C)Oc2ccc(NC(=O)NC(C)C)cc2C(=O)N([C@@H](C)CO)C[C@H]1C,21.9% (inactive)
22,C/C=C/c1ccc([C@@H]2[C@@H](CNC(=O)C3CCC3)N(C(=O)NCCC)[C@H]2CO)cc1,2.01% (inactive)
23,Cc1cccc(C)c1NC(=O)CN(C)C(=O)CC1CC2CCC1C2 (centres undefined),8.78% (inactive)
24,N#Cc1ccc(C23CC4(C2)[C@H](CN(Cc2ccc(C(F)(F)F)cc2)[C@@H]4c2ccccc2)C3c2ccccc2)cc1 (some centres undefined),2.67% (inactive)
25,Cc1ccc(NC(=S)NCc2ccc(Cl)cc2)c(OC(F)F)c1,4.18% (inactive)
26,Cc1ccc(C2CC(c3cccs3)=NN2C(=O)c2ccc(Br)o2)cc1 (centres undefined),7.58% (inactive)
27,CC(C)(C)SCCNC(=O)CN(c1ccccc1)S(=O)(=O)c1ccccc1,13.7% (inactive)
28,O=C(COc1ccc2c(c1)CCC2)NCc1ccccc1,-1.39% (inactive)
29,COc1ccc(CN(C)C[C@@H]2Oc3ccc(NS(C)(=O)=O)cc3CC(=O)N([C@H](C)CO)C[C@H]2C)cc1,4.28% [at 23.5 µM] (inactive)
30,C[C@@H]1CCCCO[C@H](CN(C)Cc2ccccc2)[C@H](C)CN([C@@H](C)CO)C(=O)c2cc(NS(=O)(=O)c3cccs3)ccc2O1,6.29% (inactive)
